NadD inh: inhibitors of Staphylococcus aureus NadD. purified NadD enzyme, colorimetric absorbance read-out. inhibition, % at 20 µM. 0.78% of 360,000 active; in the data active = inhibition above about 26%
MsrA inhibitor: bovine MsrA inhibition | inhibition, % at 15.5 µM | purified bovine MsrA, absorbance read-out | 0.75% of 360,000 active;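 note: 0% = vehicle wells with enzyme and 100% = reference inhibitor wells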
bovine MsrA act: activators of bovine methionine sulfoxide reductase A; purified bovine MsrA, absorbance read-out; activation, % at 10.6 µM; 0.3% of 360,000 active; in the data active = activation above about 7.5%;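 note: 0% = vehicle and 100% = reference activator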
rCAG binder: binds r(CAG) RNA repeats; r(CAG) RNA repeat, TO-PRO-1 dye displacement fluorescence; inhibition, % at 3 µM; 1.3% of 370,000 active; AID 651821;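 active = inhibition above the plate cutoff, the mean of all test compounds on that plate plus 3 SD, cut at about 35% in these data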;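 note: 0% = DMSO alone and 100% = 100 µM mitoxantrone as full dye displacement; higher means more dye released from RNA so lower well fluorescence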
MsrA inh confirm: confirmation of bovine MsrA inhibitors; shares compounds with MsrA inhibitor; 41% of 2,300 active; inhibition, % at 15.5 µM; purified bovine MsrA, absorbance read-out;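 note: coupled to thioredoxin reductase with NADPH and selenocystamine and DMSO as substrate; 0% = vehicle only and 100% = full effect of reference inhibitor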
Starred values were filed as active, the others as inactive; · = no result shown. Only some compounds are listed: those with a hit (about 2.7% of all), similar ones and a draw of the others. Cut-off read from the data, not from the text of the source, unless noted: active = inhibition above about 4.5%; inactive = the rest.

SMILES	NadD inh	MsrA inhibitor	bovine MsrA act	rCAG binder	MsrA inh confirm
c1cc(-c2ccc(N3CCOCC3)cc2)n2ccnc2c1	0	3	-7	-1	·
COCCCNC(=O)CSc1nc2c(sc(=S)n2-c2cc(Cl)ccc2OC)c(=O)[nH]1	2	5.8*	-14	21	4
COc1ccc(/C=C/C(=O)C2(O)CCCCC2)cc1	-2	5.2*	-6	-6	3
O=C(CCCN1C(=O)S/C(=C\c2ccccc2)C1=O)NNC(=O)c1ccccc1O	4	4.7*	-6	17	4
CC1(Cc2ccc3c(c2)OCO3)C(=O)Nc2c(Cl)ccc(Cl)c21 (centres undefined)	-3	-1	3	1	·
N#C/C(=C/c1cccnc1)c1ccccc1	-3	6.5*	-3	1	3
C=CCNc1nc(N)c([N+](=O)[O-])c(NCCO)n1	4	5.0*	-5	0	4.8*
Cc1cccc(C)c1NC(=O)CNC(=O)c1cccnc1	0	1	-1	-3	·
COc1cc(/C=N\NC(=O)c2sc(N)nc2C)cc(OC)c1OC	-4	7.0*	-7	-3	5.2*
CCn1c(/C=C/c2c(C)[nH]c3ccccc23)nc2ccccc2c1=O	0	-2	-3	4	·
CCCCC(CC)C(=O)Nc1cc(C(=O)NCc2ccc(C)cc2)ccc1N1CCC2(CC1)CC(c1cccc(Br)c1)=NO2 (centres undefined)	28	-2	-3	9	·
Cc1ccc(CN2CCN(C(=O)CCC(=O)Nc3nnc(C(C)C)s3)CC2)c(C)c1	1	-1	1	-11	·
C/C(=N\Nc1cccc(C(=O)O)c1)c1cc2ccccc2o1	-13	5.5*	-6	20	3
O=S(=O)(Nc1cccc2[nH]ncc12)c1cccs1	0	2	-8	4	·
Cc1ccc2nc(-c3ccc(NC(=O)COC(=O)c4ccco4)cc3)sc2c1	-2	0	-9	0	·
CCN1CCN(CC(O)COc2ccc(Cl)cc2)CC1 (centres undefined)	-6	0	-4	-1	·
COCCNC(=O)/C(C#N)=C/C(C)=C/c1ccccc1	-2	6.0*	-2	-1	3
Nc1[nH]c(C(=O)c2ccccc2)c(-c2ccccc2C(F)(F)F)c1C(=O)NCc1cccc2ccccc12	13	0	-1	7	·
CCCCN1CC(N2CCCCC2)CS1(=O)=O (centres undefined)	-7	0	-3	3	·
Cc1nc(N)sc1-c1csc(NCc2ccccc2)n1	23	1	-2	19	·
O=C1C(Cc2ccccc2)Nc2ncnc(N3CCN(c4ccccc4)CC3)c2N1Cc1ccccc1 (centres undefined)	15	2	-4	7	·
O=C(O)c1cc(-c2ccc(/C=N/N3C(=O)C4C5C=CC(CC5)C4C3=O)o2)ccc1Cl (centres undefined)	1	7.4*	-4	3	5.8*
COC(=O)COc1ccc2oc(=O)cc(-c3cc4ccccc4o3)c2c1	-2	15*	-3	7	24*
CCOC(=O)c1nnsc1Nc1ccc(C)c(C)c1	-1	8.2*	0	0	7.0*
O=C(NC(=S)Nc1ccc(Cl)c(C(=O)O)c1)c1ccco1	-1	0	-4	0	·
SMILES	NadD inh	MsrA inhibitor	bovine MsrA act	rCAG binder	MsrA inh confirm
C/C(=N\NC(N)=S)c1ccc(Cl)s1	9	5.7*	-4	0	4.8*
COc1ccc(Oc2cc(NN3CCCCC3)c([N+](=O)[O-])cc2[N+](=O)[O-])cc1OC	-8	4.9*	-2	2	3
O=S(=O)(Nc1nc2ccccc2nc1NCC1CCCO1)c1ccccc1 (centres undefined)	-5	3	-5	18	·
CCOc1ccc(NC(=O)CN(C)C(=O)c2ccc(-c3ccc(C(C)=O)cc3)o2)cc1OCC	0	4.9*	-3	3	3
O=C1CC(C(=O)O)S/C(=N\N=C\c2ccc(Br)cc2)N1 (centres undefined)	-1	4.9*	-16	4	3
N#CC(C#N)=Cc1c[nH]c(=O)c(C#N)c1Nc1ccccc1	-2	5.4*	-2	-4	2
COc1cc(C(=O)N/N=C/c2sccc2C)cc(OC)c1OC	0	5.1*	-2	-3	4
COCc1cc(C)nc(OCC(=O)N/N=C/c2ccc(C)o2)c1C#N	-2	6.7*	-5	-1	2
Cc1cc(/C=C(\C#N)C(=O)O)c(C)n1CC(C)C	-1	7.2*	-3	4	3
CC(=O)Nc1ccc(C23CC4CC(CC(C4)C2)C3)cc1	-1	0	-1	10	·
CCCn1c(O)c(N=NC(=O)c2ccco2)c2ccccc21	19	4.7*	-1	-2	5.3*
C=CCn1c(-c2ccccc2)nc(=S)c2c1CC(C)(C)OC2	2	5.1*	-4	-5	4
CCCCc1c(O)nc(SCC(=O)N2CCOCC2)n(-c2ccc(C)cc2)c1=O	-9	3	-5	1	·
CCCc1ccc(-c2c(C)sc(N)c2C#N)cc1	-4	5.3*	-3	11	-1
CC(C)(CNC(=O)c1cc([N+](=O)[O-])ccc1N1CCC(Cc2ccccc2)CC1)N1CCOCC1	-3	0	-1	3	·
O=C(O)CC(Cc1ccccc1)C(=O)NCC12CC3CC(CC(C3)C1)C2 (centres undefined)	-1	0	-8	6	·
CCOC(=O)c1cccc(-n2cccc2/C=C2\NC(=O)N(CC(=O)O)C2=O)c1	-1	5.0*	-4	24	5
Cn1c(CC(O)c2nc3ccccc3n2C)nc2ccccc21 (centres undefined)	-8	0	0	1	·
COc1ccc(-c2cc(C(=O)N/N=C/c3cc(OC)c(OC)cc3OC)c3ccccc3n2)cc1	3	1	-3	4	·
O=C(N/N=C/c1cccc([N+](=O)[O-])c1O)C(O)(c1ccccc1)c1ccccc1	2	3	-4	20	·
COC(=O)N1[C@H](C)C=C[C@]1(Cc1ccccc1)C(=O)NCCCNc1ncc(C(F)(F)F)cc1Cl	-7	37*	-1	-6	37*
NS(=O)(=O)c1ccc(N/N=C/c2ccc(O)cc2O)c([N+](=O)[O-])c1	-3	6.2*	-6	16	3
CCCn1nc(NS(=O)(=O)c2cccc3nonc23)c2cc3ccccc3nc21	5	1	-4	32	·
CN(C)S(=O)(=O)c1cccc(C(=O)Nc2cc(S(=O)(=O)N3CCOCC3)ccc2N2CCCC2)c1	10	0	-4	9	·
O=C(COc1ccccc1F)Nc1ccc(S(=O)(=O)Nc2nccs2)cc1	-1	-1	-9	10	·
SMILES	NadD inh	MsrA inhibitor	bovine MsrA act	rCAG binder	MsrA inh confirm
CCOc1ccc(-c2csc(NC(=O)CSC3=NC(=O)CN3C(C)=O)n2)c2ccccc12	3	-1	-13	2	·
CSc1ccc(/C=N/NC(=O)c2cccc(O)c2)cc1	-6	4.8*	-3	-1	5.6*
CCOC(=O)c1c(C)[nH]sc1=S	-4	4.9*	5	-4	3
COc1cc2cc(C(=O)N/N=C/c3ccc(F)cc3)[nH]c2cc1OC	1	4.8*	-4	3	6.0*
CNC[C@@H]1OCc2ccccc2-c2ccccc2C(=O)N([C@@H](C)CO)C[C@@H]1C	0	1	-4	3	·
N#CC1=C(N)Oc2cc3ccccc3cc2C1c1cccnc1 (centres undefined)	3	7.6*	-5	-4	2
CC(C)CC(=O)N1CCC(C(=O)NCC2COc3ccccc3O2)CC1 (centres undefined)	·	·	·	-2	·

Source: PubChem BioAssay
